Composite z-score data for 36 compounds are collected here from PubChem BioAssay.

In this assay the test system is Noggin (protein binding on small-molecule microarray). The assay is described as follows: Noggin binders on small-molecule microarray, primary screen, biochemical, 635/667 nm fluorescence (AID 1095).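 Further: score merges 667 nm feature fluorescence with signal to noise over triplicate slides.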 Particulars: 635 nm fluorescence, higher = more signal.
In turn, `CC(C)C(O)C1C=CC2C(=O)N(C)C(=O)C2N1Nc1ccccc1` (stereo unspecified) displayed a composite z-score of 0.206.

Compound `Cc1c(NC(=O)/C(C#N)=C/C=C/c2ccc(N(C)C)cc2)c(=O)n(-c2ccccc2)n1C` showed a composite z-score of 0.586.

`COc1cc(CO)cc(I)c1O[C@H]1C=C(C(=O)NCCO)C[C@@H](N(Cc2ccc(F)cc2)C(=O)C2CCCO2)[C@@H]1O` (stereo partly specified) showed a composite z-score of 0.0313.

The compound `O=C1C[C@@](C(=O)NCC(F)(F)F)(c2ccc([N+](=O)[O-])cc2)[C@@H](c2ccc(CO)cc2)N1C1CCCCC1` yielded a composite z-score of 0.956.

As to `COC(=O)Cn1c(C(=O)N2CCCC2)cc2c1C[C@H]1CN(C(=O)c3ccccc3)[C@@](Cc3ccc(F)cc3)(C(=O)OC)[C@@H]21`, the composite z-score was -0.405.

Compound `O=C(CS)NCCCCCCNC(=O)[C@H]1C[C@H]2C(=O)N[C@@H](Cc3ccccc3)C(=O)N2[C@H]1c1cccc(OCCO)c1` registered a composite z-score of 1.6.

`COc1cc2c(cc1OC)CN(C(=O)[C@H]1[C@@H]3C(=O)O[C@@H](c4ccccc4)[C@@H](c4ccccc4)N3[C@@H](c3ccc(OCCO)cc3)[C@]13C(=O)Nc1ccc(C#CC4(O)CCCCCC4)cc13)CC2` had a composite z-score of 1.47.

Compound `O=C1O[C@H](c2ccccc2)[C@H](c2ccccc2)N2[C@H]1[C@@H](C(=O)O)[C@]1(C(=O)Nc3ccccc31)[C@H]2c1ccc(O)cc1` had a composite z-score of -0.317.

As for `CC(=O)N1Cc2ccccc2C[C@]2(N=C(c3ccc(OCCCO)cc3)O[C@@H]2c2ccccc2)C1=O`, the composite z-score amounted to 0.648.

Take `Cc1ccc(S[C@]2(C(=O)O)CC(=O)N(Cc3ccccc3Cl)[C@@H]2c2ccc(CO)cc2)cc1`: the composite z-score was -1.46.

The compound `COc1c(C)cc(-c2cc3c(c(-c4ccccc4)n2)[Si](C(C)C)(C(C)C)OC3)cc1C` yielded a composite z-score of -0.24.

`O=C(CCCCCCC(=O)Nc1ccccc1)N/N=C/c1ccccc1` registered a composite z-score of -0.361.

Compound `CCOC(=O)C[C@H]1[C@H](OC(=O)Cc2ccc3c(c2)OCO3)[C@@H](NC(=O)C2CCCCC2)c2cc(OCCCO)ccc2N1C(=O)c1ccc2ccccc2n1` displayed a composite z-score of 1.98.

With `O=C(NC1CC1)[C@@H]1c2ccccc2C(=O)N(Cc2ccccc2)[C@H]1c1ccc(CO)cc1`, the composite z-score was -0.43.

Consider `NC(N)=NCc1cn(CCc2c[nH]c3ccccc23)nn1`, for which the composite z-score worked out at 1.36.

In turn, `COCCCNC(=O)[C@@]1(Sc2ccc(C)cc2)CC(=O)N(Cc2cc(C(F)(F)F)cc(C(F)(F)F)c2)[C@@H]1c1ccc(CO)cc1` had a composite z-score of 1.6.

The compound `O=C1O[C@@H](c2ccccc2)[C@@H](c2ccccc2)N2[C@@H](c3ccc(O)cc3)[C@]3(C(=O)Nc4ccc(C#CC5=CCCCC5)cc43)[C@@H](C(=O)N3CCN(c4ncccn4)CC3)[C@H]12` showed a composite z-score of 1.86.

Compound `COCCOC(=O)N1C(=O)[C@@]2(c3cc(C#CC4=CCCCC4)ccc31)[C@H](c1ccccc1OCCO)N1[C@H](c3ccccc3)[C@H](c3ccccc3)OC(=O)[C@H]1[C@@H]2C(=O)N1CCc2cc(OC)c(OC)cc2C1` registered a composite z-score of 0.676.

In turn, `CC[C@H]1C2=C3C(CC[C@H]4C(OCc5ccc(F)cc5C(F)(F)F)OC[C@](C)([C@@H]34)N(C(=O)OC(C)(C)C)C2)C2COC(=O)OCC21` (stereo partly specified) had a composite z-score of -0.581.

Compound `CO[C@H]1O[C@H](CO)[C@@H](OC(=O)Nc2ccccc2-c2ccccc2)[C@H](OC(=O)Nc2ccc3c(c2)OCO3)[C@@H]1OC(=O)Nc1ccc2c(c1)OCO2` yielded a composite z-score of 0.91.

Compound `COCCCNC(=O)[C@@]1(Sc2ccc(C)cc2)CC(=O)N(C2Cc3ccccc3C2)[C@@H]1c1ccc(CO)cc1I` displayed a composite z-score of -1.39.

Compound `Cc1ccc(S[C@]2(C(=O)NCc3ccccc3)CC(=O)N(C(C)C)[C@@H]2c2ccc(CO)cc2I)cc1` showed a composite z-score of -0.466.

`CC(C)C(O)C1C=CC2C(=O)N(C)C(=O)C2N1N(c1ccccc1)c1ccccc1` (stereo unspecified) gave a composite z-score of -0.306.

For the compound `O=C1OCC=C[C@H]2OC34C=CCN(Cn5nnc6ccccc65)C(=O)[C@H]3N(CCCCCCO)C(=O)[C@@H]4[C@@H]12` (stereo partly specified), the composite z-score was -1.04.

As to `COC(=O)[C@@]1(Cc2ccccc2)[C@H]2c3cc(C(=O)N4CCCC4)n(Cc4cc(F)cc5c4OCOC5)c3C[C@H]2CN1C(=O)c1ccccc1`, the composite z-score is -0.584.

The compound `O=C(O)[C@H](Cc1ccccc1)n1cc(-c2ccccn2)nn1` came in with a composite z-score of 0.665.

Take `CN(C)CCCNC(=O)[C@@]1(c2ccc([N+](=O)[O-])cc2)CC(=O)N(CC23CC4CC(CC(C4)C2)C3)[C@@H]1c1ccc(CO)cc1`: the composite z-score came to 1.32.

`CCOC(=O)C[C@H]1[C@H](OC(=O)c2ccc(-c3ccccc3)cc2)[C@@H](NC(=O)c2ccc3ccccc3n2)c2cc(OCCCO)ccc2N1C(=O)c1ccccc1`: the composite z-score stood at 0.671.

With `CCOC(=O)C1=CC[C@@H](c2ccccc2)N(S(=O)(=O)c2ccc(C)cc2)C1`, the composite z-score is -0.0914.

In the case of `CCOC(=O)[C@H]1C/C=C/C[C@H](C(=O)OCC)C(=O)O[C@H]2[C@@H](OC)O[C@H](CO)[C@@H](OC(=O)Nc3ccc(OC)cc3)[C@@H]2OC1=O`, the composite z-score was found to be 0.713.

Compound `COC(=O)[C@H](Cc1ccccc1)N1CC(/C=C/C2CC2)=C[C@@H]1[C@@H](O)Cc1ccccc1` yielded a composite z-score of 0.685.

For the compound `Cc1ccc(F)cc1S(=O)(=O)N[C@@H]1CCN(Cc2ccc(Oc3ccccc3)cc2)C1`, the composite z-score was determined as 0.966.

For `COCCOC(=O)N1C(=O)[C@@]2(c3cc(C#Cc4ccc(OC)cc4)ccc31)[C@H](C(=O)NC[C@H](O)c1ccccc1)[C@H]1C(=O)O[C@H](c3ccccc3)[C@H](c3ccccc3)N1[C@@H]2c1ccc(O)cc1`, the composite z-score was found to be 0.793.

For `CN(C)CCCNC(=O)[C@@H]1c2ccccc2C(=O)N(CC23CC4CC(CC(C4)C2)C3)[C@H]1c1ccc(CO)cc1`, the composite z-score stood at 0.954.

The compound `CCOC(=O)[C@@H]1[C@@H]2C(=O)N(CC)C(=O)[C@@H]2C[C@@H]1Sc1ccccc1` registered a composite z-score of -0.132.

`CC(C)C(=C=CC[C@@H](O)c1ccccc1OCCO)C[C@@H](O)COCc1ccccc1` had a composite z-score of 1.24.
